From PubChem BioAssay (NCATS)
Results filed as inconclusive are left out. Active and inactive are the calls of the source. Calls come from the whole dose curve.

Target: Atrial natriuretic peptide receptor 1 (Homo sapiens) (UniProt P16066)
Experiment: Natriuretic polypeptide receptor (hNpr1) antagonism - Pilot CMLD screen (AID 1347052)
Conditions: HEK293 hNpr1 GloSensor cGMP luminescence, ANP-stimulated; series mostly up to 9.22 µM
Method: In order to identify small molecular compounds that inhibit the hNpr1 receptor we developed a high-throughput assay to measure inhibition of the guanylate cyclase activity of the receptor. cGMP production was measured using a circular permutated Firefly luciferase (FLuc) enzyme functionally linked to the cGMP binding domain of human phosphodiesterase 5 (GloSensor technology pGS-40F, (Fan, F. et al. 2008). The cGMP-sensor was expressed in human embryonic kidney 293 (HEK-293) cells and FLuc activity was measured after stimulation with hNrp agonist peptide. hNrp agonists activates the receptor's associated guanylyl cyclase (GC) domain producing cGMP which then binds to the GloSensor resulting in FLuc activation, the enzymatic activity of which can be measured as bioluminescence with addition of luciferin substrate.
This assay was initially piloted by testing with a small library of specialty compounds.
PROTOCOL TABLES (as described by Inglese J, Shamu CE and Guy RK. 2007)
SEQUENCE No. (e.g., 1, 2, 3, etc.); […] (e.g., Cells, Incubation, Reagent, etc.); VALUE and DESCRIPTION.
1. Cells. Seed 1500 HEK293 cGMP-sensor cells expressing hNpr1 per well in 4uL into Greiner 1536-well white/solid bottom high base, tissue culture-treated plates.
2. Incubation. Incubate plated cells at 37C in 5% CO2, 95% RH overnight.
3. Reagent. Add 1uL per well GloSensor reagent from Promega (2% final concentration) or CO2 independent media vehicle control to respective columns of Greiner 1536-well plates.
4. Incubation. Incubate plated cells at room temperature for 2 h, protect from light.
5. Compounds. Library compounds and A-71915 control added at 23 nL per well, transferred by Pin Tool.
6. Incubation. Incubate plated cells for 30 min. at room temperature, protect from light.
7. Detector. GloSensor baseline pre-read luminescence measured using CCD-based camera (Viewlux).
8. Compound. Add 1uL of hNppA peptide to 0.1 nM final concentration to stimulate hNpr1 or CO2 independent media as vehicle control.
9. Incubation. Incubate treated cells at room temperature for 20 min., protect from light.
10. Detector. GloSensor post-hNppA luminescence measured using CCD-based camera (Viewlux).
NOTES (numbers refer to Sequence numbers above)
1. HEK293 cells expressing hNpr1 and GIP/pGS-40F grown to 85-95% confluence (48-72 h) in T175 culture flasks (CO2 independent media supplemented with 10% FBS, 1% Pen/Strep antibiotics and 1 ug/mL puromycin). Trypsinize and harvest cells from T175 culture flasks and filter through 40 um cell strainer. Cells counted with Invitrogen Countess (30,000,000 - 50,000,000 cells/flask). Cells diluted to a final concentration of 375 cells/uL in CO2 independent media and a Millipore multidrop used to dispense 1500 cells per well (4uL/well) into 13 1536-well Greiner White/Solid bottom, high base tissue-culture treated (TC) plates and one Aurora 1536-well Black/Clear bottom, low base, TC plate (for visual inspection of cell health throughout the duration of the assay).
2. Cells incubated overnight at ambient temperature, 24 h. at 37C in 95% RH incubator protected from light, covered with metal lid with gas-exchange holes.
3. Prepare GloSensor Reagent (Promega): Reconstitute GloSensor luciferase substrate by adding 8.2mL Hepes buffer to 250mg substrate, mix well, protect from light and stored at -80C. Prepare a fresh 12% GloSensor solution in CO2 independent supplemented plating media (see above). Mix well and store at ambient temperature, protected from light. 1uL 12% GloSensor Luciferase Reagent added (2% final concentration) to respective columns of 13 x 1536-well Greiner plate with BioRaptr, 1uL CO2 independent plating media added to respective columns as vehicle control with BioRaptr.
4. Cells incubated for 2 h. at ambient temperature, protected from light with metal lid with gas-exchange holes.
5. A-71915 stock solution prepared (10 mM in DMSO). […]

Chain of Atrial natriuretic peptide receptor 1 (Homo sapiens) (P16066 whole entry, looked up): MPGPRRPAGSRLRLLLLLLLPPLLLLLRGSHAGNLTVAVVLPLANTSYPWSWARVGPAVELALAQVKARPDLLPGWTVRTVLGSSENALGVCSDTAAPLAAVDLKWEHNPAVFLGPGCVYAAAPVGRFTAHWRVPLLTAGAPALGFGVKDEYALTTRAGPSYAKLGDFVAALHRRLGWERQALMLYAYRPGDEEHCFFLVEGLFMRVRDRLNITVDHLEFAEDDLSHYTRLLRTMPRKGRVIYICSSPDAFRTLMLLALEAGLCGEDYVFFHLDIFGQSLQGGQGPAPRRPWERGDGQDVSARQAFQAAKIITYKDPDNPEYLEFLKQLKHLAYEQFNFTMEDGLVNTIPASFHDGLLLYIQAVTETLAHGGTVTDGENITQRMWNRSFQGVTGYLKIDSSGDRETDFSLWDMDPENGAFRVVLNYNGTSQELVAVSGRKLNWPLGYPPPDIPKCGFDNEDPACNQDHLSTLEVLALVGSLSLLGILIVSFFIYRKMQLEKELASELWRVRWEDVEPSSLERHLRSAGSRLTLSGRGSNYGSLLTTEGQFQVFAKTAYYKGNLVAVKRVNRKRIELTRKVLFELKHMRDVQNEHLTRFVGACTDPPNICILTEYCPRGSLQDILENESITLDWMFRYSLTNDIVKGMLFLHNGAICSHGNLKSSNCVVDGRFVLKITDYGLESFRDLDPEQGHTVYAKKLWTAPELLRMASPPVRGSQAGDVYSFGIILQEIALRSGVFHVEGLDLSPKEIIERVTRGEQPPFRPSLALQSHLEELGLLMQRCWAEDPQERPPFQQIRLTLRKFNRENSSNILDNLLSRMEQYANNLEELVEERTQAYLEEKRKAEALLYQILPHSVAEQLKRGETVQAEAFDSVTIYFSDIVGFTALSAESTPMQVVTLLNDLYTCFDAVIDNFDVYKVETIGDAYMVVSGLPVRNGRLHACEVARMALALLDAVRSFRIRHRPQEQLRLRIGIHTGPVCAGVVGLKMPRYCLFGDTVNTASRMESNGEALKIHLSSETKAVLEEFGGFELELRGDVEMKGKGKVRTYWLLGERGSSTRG

Potency, inactive:
COC(=O)[C@H](COC(C)(C)C)NC(=O)O[C@@H]1C(=O)c2ccc(OC)cc2O[C@H]1c1ccc2c(c1)OCO2
COc1cccc([C@H]2NC(=O)C[C@@H]3C[C@@H](C)[C@@H](c4cccc(OC)c4)N3C(=O)C=CC[C@@H]2C)c1
COC(=O)CC=C[C@@H](C)[C@@H](C=NOC[C@@H](C)[C@H](OCc1ccccc1)C(C)C)NS(=O)(=O)c1ccc(C)cc1
C#CCN1C(=O)[C@]2(O[C@H](C)CC3=CCCC32)c2c(Br)cccc21 (stereo not given in full)
CC(C)CON=C1C[C@@H](O)[C@@H](O)[C@@H]2[C@H]3C(=O)N(Cc4ccc5c(c4)OCO5)C(=O)[C@@H]3CC[C@H]12
CCCNC(=O)OC[C@H]1O[C@H](CCON=C(C)CCN2CCCc3nc(C)c(C)cc32)C=C[C@H]1Oc1ccc(OC)cc1
COC1=C[C@H](C(=O)NC2CCN(Cc3ccccc3)CC2)C(C)C(c2ccccc2)CC1=O (stereo not given in full)
CC=C[C@@H]1Oc2ccc(OC)cc2N2C(=O)[C@H](C)[C@@H](OCOC)[C@H]12
C=C(C)C1CC23C(=O)[C@]4(C(=O)c5ccccc5)C[C@@]5(C)CCC(CC2C1(C)C)(C4=O)[C@@]35OC (stereo not given in full)
COC(=O)[C@H](COC(C)(C)C)NC(=O)O[C@@H]1C(=O)c2cc(OC)ccc2O[C@H]1c1cccc(OC)c1
O=C1OC2(CCCCC2)CC2=C1[C@H]1O[C@](c3ccsc3)(Cc3ccccc31)O2
CCOC(=O)NN=C1C[C@@H](O)[C@@H](O)[C@@H]2[C@H]3C(=O)N(Cc4ccc5c(c4)OCO5)C(=O)[C@@H]3CC[C@@H]12
C[C@@H]1C=CCCO[C@]12C(=O)Nc1ccc(O)cc12
C=C(C)C(O)C=Cc1ccc(Br)cc1 (stereo not given)
COC(=O)C(C(C)=O)C(=O)C(Cc1ccccc1)NC(=O)OCc1ccccc1 (stereo not given)
CCCCCCCC1=CC2=CC(=O)C(C)(O)C(=O)C2=CN1CCCC (stereo not given)
C[C@@H]1CC[C@H]2C(=O)N(Cc3ccc(Cl)cc3)C[C@@H](O)CN2[C@@H]1c1ccc(Br)cc1
COC(=O)CC=C[C@@H](C)[C@@H](C=NOC[C@H]1O[C@H](c2ccccc2)C=C[C@H]1Oc1ccc(OC)cc1)N[S+](=O)([O-])c1ccc(C)cc1
COC(=O)CC1c2ccccc2C=C(C2CC2)N1C(=O)OC (stereo not given)
C[C@@H]1C(c2ccccc2)CC(=O)C(=O)C[C@@H]1C(=O)N1CCCC1 (stereo not given in full)
COc1ccc2c(c1)O[C@@H](c1cccc(C(F)(F)F)c1)[C@H](OC(=O)NC1CCCC1)C2=O
CC(=O)OC[C@H]1O[C@H](C#CC(C)(C)C)C=C[C@H]1OC(C)=O
CCN1C(=O)NC(c2cccc(C(F)(F)F)c2)C(C(C)=O)=C1C (stereo not given)
C=CCOC(=O)C(C(C)=O)[C@@H](NC(=O)OC)c1ccco1 (stereo not given in full)
COC(=O)C1=C(C)N(CC2CC2)C(N(C)Cc2ccc(OC)cc2)=NC1c1ccccc1 (stereo not given)
O=C1OC2(CCCCC2)CC2=C1[C@H]1O[C@](CCCCN3C(=O)c4ccccc4C3=O)(Cc3ccccc31)O2
COc1cccc2c1[C@H](C=Cc1ccccc1)[C@@H]([C@H](O)CO)OC2
c1ccc(-c2nc(-c3cccs3)c(NC3CCCCC3)o2)cc1
COC(=O)C(C(C)=O)[C@@H](NC(=O)OC(C)(C)C)c1ccccc1 (stereo not given in full)
COC(=O)CC=C[C@H](C)[C@@H](OCc1ccccc1Br)C(C)C
CCCC=CC1C(=O)[C@@H]2O[C@H]2C2(OCC(CC)(CC)CO2)C1CO (stereo not given in full)
COC(=O)N[C@H](c1ccccc1)C(C(=O)OC)C(=O)OC
COC(=O)C1C[C@@]23C(=NN=C(SC)C2N(C)c2ccc(OC)cc23)N1C(C)=O (stereo not given in full)
CCCCC1=CC2=CC(=O)C(C)(O)C(=O)C2=CO1 (stereo not given)
COc1cccc([C@@H]2[C@@H](C)CC[C@@H]3C(=O)NC[C@H](O)CN32)c1
C=C[C@H](C)[C@](C)(O)c1ccccc1
C[C@@H]1CC[C@H]2C(=O)O[C@@H](COc3ccc(C(C)(C)C)cc3)CN2[C@@H]1c1ccc(Br)cc1
COc1cccc([C@H]2Oc3ccc(OC)cc3C(=NO[C@H](C)c3cn([C@H](CO)Cc4ccccc4)nn3)[C@H]2O)c1
CCCCCCCc1cc2c(cn1)C(=O)C(C)(OC(C)=O)C(O)=C2Cl (stereo not given)
CC1(C)OCC([C@H](O)C2=CCCCC2=O)CO1
